High-throughput results deposited in PubChem BioAssay by several laboratories.
GDH-TPI counter-1 = GDH-TPI coupling enzyme inhibitors, primary screen, artefact control for M. tuberculosis FBA inhibitor project, biochemical, absorbance, full deck | inhibition, % at 4.8 µM | GDH-TPI coupled enzyme counterscreen, NADH absorbance | 360,000 tested, 1.2% active; in the data active means inhibition above about 30%;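 further: 0% = DMSO wells and 100% = wells lacking the enzyme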
RecA splice inh = Mtb RecA intein splicing inhibitors, primary screen, biochemical, fluorescence, HTS; Protein RecA (Mycobacterium tuberculosis (strain ATCC 25618 / H37Rv)), P9WHJ3; AID 2221, 2009; inhibition, % (no concentration beside the values); 290,000 tested, 0.75% active; cell-free RecA intein splicing; in the data active means inhibition above about 30%;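 further: 0% = vehicle wells and 100% = reference inhibitor control wells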
Rv3671c protease = Rv3671c serine protease inhibitors, primary screen, biochemical, fluorescence polarization, M. tuberculosis H37Rv; P9WHR9; inhibition, % at 5.96 µM; 320,000 tested, 0.048% active; AID 2606, 2010; in the data active means inhibition above about 38%;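 further: extracellular domain of Rv3671c used as enzyme; 0% = enzyme with DMSO and 100% = no enzyme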
Target sequence (P9WHR9 whole entry, looked up, the tested form may be a part): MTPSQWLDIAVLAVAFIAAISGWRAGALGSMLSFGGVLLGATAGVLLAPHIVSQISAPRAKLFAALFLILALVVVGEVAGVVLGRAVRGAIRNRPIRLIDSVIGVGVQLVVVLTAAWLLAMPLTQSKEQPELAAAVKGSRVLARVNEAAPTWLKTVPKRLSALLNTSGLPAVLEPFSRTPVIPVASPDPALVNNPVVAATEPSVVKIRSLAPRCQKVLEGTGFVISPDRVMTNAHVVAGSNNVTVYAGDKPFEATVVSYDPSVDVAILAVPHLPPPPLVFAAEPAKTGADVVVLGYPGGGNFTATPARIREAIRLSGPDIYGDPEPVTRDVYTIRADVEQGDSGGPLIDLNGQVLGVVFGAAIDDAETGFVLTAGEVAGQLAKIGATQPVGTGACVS
Mtb UGM inh = M. tuberculosis UGM enzyme inhibitors, primary screen, biochemical, fluorescence polarization, single point; inhibition, % at 10 µM; purified UGM, fluorescence polarization probe displacement; AID 504406, 2011; UDP-galactopyranose mutase (Mycobacterium tuberculosis (strain ATCC 25618 / H37Rv)), …; 320,000 tested, 0.06% active; in the data active means inhibition above about 10%, passing the limit was not always enough
FBA Mtb inh = Mtb FBA enzyme inhibitors, primary screen, biochemical, fluorescence, strain H37Rv. Fructose-bisphosphate aldolase (Mycobacterium tuberculosis (strain ATCC 25618 / H37Rv)), …. purified M. tuberculosis FBA, fluorescence read-out. inhibition, % at 1 µM. 360,000 tested, 2.3% active. AID 588726, 2011;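 further: 0% = vehicle and 100% = reference inhibitor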
Mtb betalactam = beta-lactam sensitization of Mtb H37Rv, H37Rv. M. tuberculosis H37Rv growth with meropenem, percent inhibition. inhibition, % at 25 µM. 330,000 tested, 0.27% active. AID 434955, 2010; call rule not given here;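 further: growth measured after seven days incubation then overnight dye step; 0% = bacteria only wells and 100% = bacteria with antibiotic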
Mtb FBA confirm = M. tuberculosis aldolase blockers, biochemical, fluorescence, strain H37Rv, confirmation; shares compounds with FBA Mtb inh; purified M. tuberculosis FBA, fluorescence read-out; inhibition, % at 1 µM; 5,600 tested, 78% active; AID 651616, 2012;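 further: 0% = vehicle wells and 100% = reference inhibitor wells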
GDH-TPI counter-2 = GDH-TPI coupling enzyme inhibitors, artefact control for M. tuberculosis FBA inhibitor project, biochemical, fluorescence, high throughput | GDH-TPI coupled enzyme counterscreen | 5,600 tested, 81% active | shares compounds with FBA Mtb inh | inhibition, % at 1 µM; in the data active means inhibition above about 10%
* = called active by the depositor; · = not tested or not shown; + = active, no number. A selection: hits, their analogues and other compounds. The true share with any hit is near 4%. Unless noted, no stated cut-off is given here; in the data, active means inhibition above about 27%; inactive means the rest.

SMILES	GDH-TPI counter-1	RecA splice inh	Rv3671c protease	Mtb UGM inh	FBA Mtb inh	Mtb betalactam	Mtb FBA confirm	GDH-TPI counter-2
C/C(=N\Nc1nc2ccccc2[nH]1)c1ccc2c(c1)OCCO2	13	3	6	1	3	1	·	·
CCOC(=O)c1ccc2nc(C)c3c(c2c1)OC(C)C3 (stereo not given)	-1	1	-5	0	38*	92	175*	130*
CCOC(=O)c1ccc(NC(=O)c2ncn3c2C(=O)NC[C@H]3C)cc1	8	·	·	·	0	·	·	·
O=C1NC(c2ccccc2O)Nc2ccccc21 (stereo not given)	13	-10	-4	1	33*	-6	19	11*
COc1ccc(N2C3=C(C(=O)CC(C)(C)C3)C(c3ccccc3OC)C3=C2CC(C)(C)CC3=O)cc1	-2	-59	-3	-1	50*	1	76*	60*
CCOCCCNC(=O)C(NC(=O)c1ccccn1)c1ccc(C)cc1 (stereo not given)	3	-2	-3	1	4	-7	·	·
Clc1ccc2c(c1)Nc1ccccc1CC2	2	14	6	2	4	-1	·	·
CCc1cc(=O)oc2cc(OCc3nn[nH]n3)ccc12	8	1	-1	-1	31*	-1	+	+
CN(C)c1ccc(P(=O)(OC2CCCCC2)C(O)c2ccccn2)cc1 (stereo not given)	7	1	3	-2	68*	3	73*	79*
COCCNC(=O)C1(C)CCCN(C(=O)c2ccc(C(=O)OC)cc2)C1 (stereo not given)	16	·	·	·	0	·	·	·
O=C1NC(c2ccc(O)cc2)Nc2ccccc21 (stereo not given)	7	-5	-6	1	37*	0	39*	34*
Cc1ccc(C2Nc3ccccc3-c3nc4ccccc4n32)o1 (stereo not given)	1	-7	-20	-2	82*	-5	119*	95*
COC(=O)c1ccc(-n2c(C)ccc2-c2ccccc2)cc1	13	3	0	-2	2	92	·	·
CC1(C)CC(=O)c2cc(OCC(=O)NCCN3CCOCC3)ccc2O1	3	-7	-5	-2	34*	-1	57*	40*
CC(C)(C)c1ccc(OCC(=O)N/N=C/c2ccc(N3CCOCC3)cc2)cc1	23	-1	14	0	27*	5	62*	43*
Cc1ccc(C)c2nc(N3CCCC3)c(C#N)cc12	7	·	-7	-1	33*	97	173*	146*
O=c1[nH]c(=S)[nH]c2nc(-c3cccs3)cc(C(F)(F)F)c12	17	1	-1	-3	32*	-9	94*	76*
CN(C)CCNc1ncnc2c1ncn2[C@H]1CN(Cc2ccc(-c3ccccc3)cc2)C[C@@H](CO)O1	8	·	·	·	2	·	·	·
Nc1c(-c2ccc(Cl)cc2)cnc2c(-c3ccc(F)cc3)cnn12	2	2	-4	2	9	8	·	·
COc1ccc(CC(=O)Nc2ccc(-c3cn4ccccc4n3)cc2)cc1OC	16	-1	7	0	71*	-4	-6	-6
CCOC(=O)C[C@H]1c2ccc(C(F)(F)F)cc2S(=O)(=O)N1c1cccc(OC)c1	8	0	1	-2	1	-5	·	·
COc1ccc2c(c1)CC/C(=C\Nc1ccc3c(c1)OCO3)C2=O	8	·	-12	1	-11	-9	·	·
CCOC(=O)c1ccc(Oc2coc3cc(O)ccc3c2=O)cc1	7	-1	-8	4	28*	2	161*	123*
NC(=O)c1ccc(N=Nc2c(O)[nH]c(=O)[nH]c2=O)cc1	·	-3	-7	1	·	3	·	·
COc1ccc(NC(=S)Nc2cccc3ccccc23)cc1OC	7	9	2	2	42*	-21	35*	33*
SMILES	GDH-TPI counter-1	RecA splice inh	Rv3671c protease	Mtb UGM inh	FBA Mtb inh	Mtb betalactam	Mtb FBA confirm	GDH-TPI counter-2
O=C(c1cc2c(=O)n3ccccc3nc2s1)N1CCN(Cc2ccccc2)CC1	3	-40	-4	1	105*	1	-3	-6
O=C(N/N=C/c1ccc(N2CCOCC2)cc1)c1ccncc1	26	·	-8	-5	-1	97	·	·
CC[C@H](C)Cc1cn([C@@H](CCCCNC(=O)OC(C)(C)C)C(=O)NCCCCCCCCCCC(=O)N2CCN(C(=O)OC(C)(C)C)CC2)nn1	10	·	-8	-2	106*	-7	66*	48*
CCOC(=O)CCn1c2nc(C)cc(C)c2c(=O)n1-c1ccccc1	-3	1	0	2	28*	-13	49*	41*
CCCCc1cc(=O)oc2c(C)c(OCC(=O)N3C[C@H]4C[C@@H](C3)c3cccc(=O)n3C4)ccc12	21	3	-12	0	5	-5	·	·
COc1ccc(C2=NN(c3nc(C(=O)O)cs3)C(O)(C(F)(F)F)C2)c(OC)c1 (stereo not given)	26	3	-2	0	53*	-2	79*	61*
CCc1nnc(NC(=O)c2cc(Cl)ccn2)s1	1	-3	4	1	2	91	·	·
CCN1C(=O)C(=O)N(CC(=O)Nc2cccc(C(F)(F)F)c2)C1=O	0	·	3	0	6	-4	·	·
CN1CCN(C(=O)c2ccc3nc(-c4ccccc4)c(-c4ccccc4)nc3c2)CC1	10	-1	3	-4	30*	3	168*	135*
CCOc1ccc(-c2nc(C#N)c(N3CCN(CC)CC3)o2)cc1	28	2	0	3	59*	-3	44*	49*
CSc1ccc(C2NC(=O)c3ccccc3N2)cc1 (stereo not given)	4	-2	4	3	48*	0	23	16*
COc1cc(OCc2ccccc2)c(CC(=O)O)c([N+](=O)[O-])c1	11	·	·	·	2	·	·	·
